Screens from PubChem.
Autophagy mod – modulators of autophagy; MEF GFP-LC3 puncta imaging; test concentration mostly 10 µM; calls only at 10 µM (by protocol); hit rate 0.98% among 190,000;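 active = percentage of spot-positive cells more than 3 SD above its plate mean, without a fluorescence outlier flag or 80% toxicity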
Insulin prom up – MIN6 insulin promoter up-regulation; MIN6 insulin promoter-GFP reporter, high-content imaging; active compounds read high; z-score at 5 µM; hit rate 0.3% among 190,000; AID 1625;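 active = z-score above 3 at 5 µM with at least 500 cells counted in the well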
Insulin prom inh – TRM-6 insulin promoter activity inhibition. AID 1273. TRM-6 cells (human fetal islet line), insulin promoter-eGFP reporter, imaging; reporter expression induced with tamoxifen. inhibition, % at 2 µM. hit rate 0.9% among 130,000;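 active = inhibition above the mean plus 3 SD, with well images judged a real hit on visual review, cut at about 60% in these data, passing the limit was not always enough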
bCat KO growth – beta-catenin-lacking colon tumor cell growth suppression | AID 818 | HCT116 beta-catenin knockout viability, CellTiter-Glo, 60 h; active compounds read low | viability, % at 10 µM | hit rate 1.5% among 140,000;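 active = viability at or under a set limit, the compound median less 4 SD, cut at about 6% in these data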
PTEN del growth – suppresses growth of cells with PTEN deletion; HCT116 PTEN-null viability, CellTiter-Glo, 60 h; active compounds read low; viability, % at 10 µM; hit rate 1.2% among 140,000;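 active = viability at or below a set limit, 4 SD under the median of all tested compounds, cut at about 3.7% in these data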;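 note: PTEN knockout HCT116 line with beta catenin targeted HCT116 as companion control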
Lmaj promast – reduces viability of Leishmania major promastigotes. resazurin fluorescence viability. inhibition, % at 10 µM. hit rate 9% among 200,000; in the data active = inhibition above about 50%;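 note: promastigotes grown with compound for 44 hours at 28 °C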
Of the large screens only hits and unclear results are named; the others gave an inactive call. A selection: hits, their analogues and other compounds. The true share with any hit is near 9.6%.

CCCc1nc2ccccc2[nH]1	Insulin prom inh 80.0 (no result: Insulin prom up)
Cc1ccc(CSCc2ccc(C(=O)NCCCN3CCOCC3)o2)cc1	none (no result: bCat KO growth, PTEN del growth)
COc1ccc(-n2nc(C(=O)c3cccs3)cc(-c3nc4ccccc4[nH]3)c2=N)cc1	Autophagy mod active, Lmaj promast 99 (no result: Insulin prom up)
Clc1cccc(-c2nnc(-c3ccccc3)o2)c1	bCat KO growth 2.4
CCN(CC)CCN1C(=O)C(O)=C(C(=O)c2cccs2)C1c1ccccn1 (centres undefined)	none
C/C(=N/OC(=O)CC(C)C)c1cc(-c2ccc(Cl)cc2)no1	none (no result: bCat KO growth, PTEN del growth)
CC(=O)c1ccc(NC(=S)NC(C)CCc2ccccc2)cc1 (centres undefined)	none (no result: Insulin prom inh, bCat KO growth, PTEN del growth)
CCOC(=O)N1CCN(C(=O)CN(Cc2ccc(Cl)cc2)S(C)(=O)=O)CC1	none
CCOc1ccc(CCNC(=O)CCn2cccc2)cc1OCC	none
CNC(=S)NNC(=O)c1ccc(C(C)(C)C)cc1	none (no result: Autophagy mod, Insulin prom inh, bCat KO growth, PTEN del growth, Lmaj promast)
C=CCn1c(C)cc(-c2csc(NC)n2)c1C	Lmaj promast 96 (no result: bCat KO growth, PTEN del growth)
Cc1ccc(C)c(C(=O)CSc2n[nH]c(C(C)C)n2)c1	none (no result: Insulin prom inh)
CC1=C(C(=O)OC2CCCCCC2)C(c2ccc(C)o2)C2=C(CCCC2=O)N1 (centres undefined)	none
Cc1ccc(CC(=O)NCC(C)C)cc1	none (no result: Insulin prom up)
COC(=O)C(NC(=O)c1ccccc1C)(Nc1ncc(S(=O)(=O)c2ccc([N+](=O)[O-])cc2)s1)C(F)(F)F (centres undefined)	none
Cc1cc(C)c(OCCOCCN2CCNCC2)c(C)c1	none (no result: Insulin prom up)
COc1ccccc1N1CCN(C2=Nc3cccc4cccc2c34)CC1	Lmaj promast 77 (no result: bCat KO growth, PTEN del growth)
CNCCCC1Sc2ccccc2Oc2ccccc21 (centres undefined)	Lmaj promast 100 (no result: Insulin prom up)
Cc1ccc(-n2cc(CN(C)Cc3nccn3C)c(-c3ccc(F)cc3)n2)cc1	Lmaj promast 80 (no result: bCat KO growth, PTEN del growth)
COc1ccc(N2C(=O)CSCC2=O)cc1OC	none (no result: Insulin prom inh, bCat KO growth, PTEN del growth)
COc1cc(/C=N/NC(=O)c2cccnc2)ccc1OCC(=O)Nc1ccccc1Cl	none (no result: Insulin prom inh, bCat KO growth, PTEN del growth)
c1ccc2oc(-c3ccc(Nc4nc(N5CCCCC5)nc(N5CCOCC5)n4)cc3)nc2c1	Lmaj promast 74
Cc1cc(C)cc(-n2c(=O)c3sccc3n(CC(=O)NCc3ccco3)c2=O)c1	Insulin prom up 4.64 (no result: Insulin prom inh)
CN1CCC(N(C)CC(=O)Nc2ccccc2N2CCOCC2)CC1	none (no result: Insulin prom up)
c1ccc(CSCc2nc3ccccc3[nH]2)cc1	Insulin prom inh 75.9, Lmaj promast 60.4
O=C(C1CCN(C2CCN(CC3CC=CCC3)CC2)CC1)N1CCOCC1 (centres undefined)	Lmaj promast 76 (no result: Insulin prom up, Insulin prom inh, bCat KO growth, PTEN del growth)
c1ccc(Cn2nnc3c(N4CCc5ccccc5C4)ncnc32)cc1	Insulin prom inh 81.8
C=CCn1c(NCc2cc(C)ccc2O)nc2ccccc21	none (no result: Insulin prom inh)
CC(Nc1ccc(Cl)cc1)c1cc(Cl)ccc1O (centres undefined)	none (no result: Insulin prom up)
CC(C)OC(=O)c1cc2c(ccn2C)n1CC(=O)N(Cc1ccccc1)c1ccc(F)cc1	Lmaj promast 99.0
CCOc1cc(NC(=O)c2ccco2)c(OCC)cc1NC(=O)c1cc(OC)c(OC)c(OC)c1	none (no result: Insulin prom inh)
COc1cc(/C=N/NC(N)=S)ccc1OCC(=O)Nc1ccc(C)cc1	none
c1ccc2c(c1)OCCOCCOCCOCCOc1ccccc1OCCOCCOCCO2	Lmaj promast 99
N#CC1=C(N)NC(SCc2ccc(Br)cc2)=C(C#N)C12CCCCC2	Lmaj promast 98 (no result: Insulin prom up)
Cc1nnc(SCC(=O)Nc2cc(C(C)(C)C)nn2-c2ccccc2)s1	none
C=C(C)C1Cc2c(C)nn(-c3ccccc3)c2C1 (centres undefined)	none
CSc1ccc(/C=C/C(=O)c2ccc(NC(=O)Cc3ccccc3)cc2)cc1	Lmaj promast 91
Oc1ccccc1Nc1nc(NCC2CCCO2)c2ccccc2n1 (centres undefined)	Lmaj promast 82
Cc1ccc(C(C)C)c(OCCNS(C)(=O)=O)c1	Insulin prom inh inconclusive
COc1ccc(CN2CCCC(C(=O)N(C)Cc3ccccc3)C2)cc1OC (centres undefined)	Lmaj promast 86 (no result: Insulin prom inh)
CC(C)C[C@H](NC(=O)c1[nH]cnc1C(=O)N[C@H](C)c1ccccc1)C(=O)OC(C)(C)C	none (no result: Insulin prom inh, bCat KO growth, PTEN del growth)
COc1ccccc1NC(=O)CSc1nc2n[nH]c(C)c2c(=N)n1-c1ccccc1Cl	Lmaj promast 65
CC(=O)N(CC(C)(C)CC=C(C)C)c1ccccc1	Insulin prom inh 65
